ssDAF12 agonist: activators of S. stercoralis DAF-12 nuclear receptor; 1% of 370,000 active; activation, % at 6.8 µM; HEK293 ssDAF-12/GRIP1 lit1-tk-luc reporter, luminescence; % of 3 µM dafachronic acid response; AID 652126;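 active = activation above the mean over all tested compounds plus 3 SD, cut at about 0.9% in these data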;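 also: 0% = DMSO-only wells and 100% = 3 µM delta7-dafachronic acid wells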
hgDAF12 agonist: agonists of H. glycines DAF-12 nuclear receptor; HEK293 GAL4-hgDAF12 UAS-luciferase reporter, agonist luminescence; normalized to butyrate control; activation, % at 6.8 µM; 1.8% of 370,000 active; AID 687014;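 active = activation above a cutoff set at the mean of all screened compounds plus 3 SD, cut at about 10% in these data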;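 also: 0% = DMSO wells and 100% = sodium butyrate wells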
hcDAF-12 act: H. contortus DAF-12 activation, primary screen; 1.4% of 370,000 active; activation, % at 6.8 µM; HEK293 hcDAF-12 lit1-tk-luc reporter, luminescence; 0% DMSO, 100% Δ7-dafachronic acid;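 active = activation above the mean of all tested compounds plus 3 SD, cut at about 5.5% in these data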;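 also: 100% = response to 3 µM Δ7-dafachronic acid high control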
DAX1 inh-1: NR0B1 (DAX1) inhibition | HEK293 Gal4-DAX1 luciferase reporter, luminescence | inhibition, % at 6.75 µM | 0.99% of 340,000 active | AID 504766;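 active = inhibition above the mean over all tested compounds plus 3 SD, cut at about 4.2% in these data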;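 also: 0% = DAX1-transfected cells with DMSO and 100% = empty-vector control cells with DMSO; inhibition shows as a rise in luminescence from relieved DAX1 repression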
Target sequence (P51843 207-470 limits assumed): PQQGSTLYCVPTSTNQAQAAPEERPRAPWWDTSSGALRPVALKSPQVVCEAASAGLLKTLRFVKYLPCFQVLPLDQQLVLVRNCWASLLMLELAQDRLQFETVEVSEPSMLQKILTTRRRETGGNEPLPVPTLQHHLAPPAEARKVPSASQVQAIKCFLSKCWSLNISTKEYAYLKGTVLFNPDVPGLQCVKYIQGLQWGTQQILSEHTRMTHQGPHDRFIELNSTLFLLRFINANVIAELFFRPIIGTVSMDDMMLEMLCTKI
DAX1 inh-2: DAX1 (NR0B1) inhibition, primary screen | HEK293T StAR-luciferase reporter, SF-1/DAX-1 repression relief | inhibition, % at 6.8 µM | 1.1% of 370,000 active | AID 652010;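 active = inhibition above the mean over all tested compounds plus 3 SD, cut at about 3.6% in these data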;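 also: 0% = DAX-1 cells with DMSO and 100% = cells lacking DAX-1 with DMSO; higher inhibition means more luminescence from relief of DAX-1 repression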
* hit, by the source's call; nt = not tested or not shown. This is a sample that favours compounds with a hit; in the whole collection about 4.1% have one here.

SMILES | ssDAF12 agonist | hgDAF12 agonist | hcDAF-12 act | DAX1 inh-1 | DAX1 inh-2
Cc1ccc(C(=O)Nc2ccccc2OC(F)F)cc1 | -1 | 11* | 0 | -1 | -1
CC(=O)N1CCc2cc(Br)c(S(=O)(=O)NCc3ccc(Cl)cc3)cc21 | -2 | -2 | -1 | nt | -1
CC(=NNC(=O)c1ccncc1)c1ccccc1Cl | -1 | 2 | 0 | 0 | 0
CCOC(=O)c1csc(-c2ccc(OC)c(OC)c2)n1 | -1 | 0 | 0 | 0 | 0
CC(C)(C)c1ccc(-c2cn(C[C@H](Cc3ccccc3)n3c(=O)c4ccccc4n3Cc3ccno3)nn2)cc1 | -2 | 1 | -2 | nt | -2
COc1ccc(/C(C)=N/NC(=O)CN(c2ccc(OC)cc2)S(=O)(=O)c2ccccc2)cc1 | -1 | -1 | -1 | 4.4* | 0
CCOC(=O)C1CCN(C(=O)c2cc(COc3ccc(OC)c4ccccc34)on2)CC1 | 0 | 12* | 6.3* | 1 | 1
COc1ccc2c(C(=O)c3ccc(C)cc3)n(Cc3ccc(C(N)=O)cc3)[n+]([O-])c2c1 | 2.1* | 10 | 11* | 2 | 2
Cc1[nH]c(=O)[nH]c(=O)c1/C=N/NC(=O)[C@H](C)N | 0 | -2 | 5 | 5.7* | 0
COc1cc(/C=C/C(=O)O)cc(S(=O)(=O)N2CCc3ccccc32)c1OC | 2.3* | 1 | 2 | -2 | -1
CC(C)[C@H](NC(=O)CC1CCCC1)C(=O)N1CCC[C@H]1C(=O)NCCc1ccccc1Cl | -1 | -2 | -1 | nt | 0
Cc1oc(-c2ccccc2Cl)nc1CS(=O)CC(=O)NCc1ccco1 (centres undefined) | -1 | 1 | 0 | 1 | 0
Cc1cc(NC(=O)COC(=O)c2ccccc2Cl)no1 | -1 | -1 | -2 | 0 | -1
O=C(NC1CC[C@@]23CCCN2C(=O)CCC[C@H]3C1)c1ccccc1 (some centres undefined) | -1 | 0 | -1 | nt | nt
CSc1ccccc1OCc1cc(C(=O)NCc2cccc(C)n2)no1 | -1 | 11* | 4 | 2 | 3
CCN(CC)c1ccc(/C=N/NC(=O)Nc2ccccc2)cc1 | 0 | 11* | 4 | 2 | 2
Cc1cc(C(=O)CSc2nnc(-c3ccncc3)n2-c2ccccc2)c(C)n1C | -1 | -1 | -2 | 7.4* | -2
COc1cccc(C(=O)N[C@H](C(=O)N2CCC[C@H]2C(=O)NCCc2ccccc2Cl)C2CCCCC2)c1 | -1 | -4 | -1 | nt | 2
O=C(CSc1nnc(-c2ccccc2F)o1)N1CCCC1 | -1 | 3 | 2 | 2 | 0
Oc1ccc(C[C@H]2CN([C@@H](Cc3ccccc3)CN3CCCC3CN3C(=S)NC[C@@H]3Cc3ccccc3)C(=S)N2CC2CCCCC2)cc1 (some centres undefined) | -1 | 3 | -2 | nt | 0
CCOC(=O)c1sc(NC(=O)c2ccc(=O)[nH]c2)nc1C | 0 | 0 | 1 | 6.1* | 0
CC(Sc1nnc(-c2ccc(OC(F)F)cc2)o1)C(=O)NCC1CCCO1 (centres undefined) | 1.1* | -2 | 2 | 0 | 1
COC(=O)[C@]12C[C@H](CC(=O)N3CCSCC3)C(=O)N(Cc3ccco3)C1=C[C@H](C(C)C)O[C@@H]2C1CC1 | -2 | -3 | -1 | nt | 1
NC(N)=NS(=O)(=O)c1ccc(N/C=C\C(=O)c2ccncc2)cc1 | -1 | 2 | -1 | 6.9* | -1
O=C(NNC(=S)Nc1ccccc1)C1CC1 | -2 | -2 | 1 | 1 | 1
SMILES | ssDAF12 agonist | hgDAF12 agonist | hcDAF-12 act | DAX1 inh-1 | DAX1 inh-2
Cc1ccc(SCC(=O)c2ccc[nH]2)cc1 | -1 | 11* | 0 | 1 | 0
COc1ccc(NC(=O)N/C=C/c2ccccc2)cc1 | -1 | 12* | 1 | 4 | 2
O=c1c2ccccc2ncn1-c1ccc([N+](=O)[O-])cc1Cl | -1 | -2 | -3 | 5.0* | 0
NC(=O)C(=O)N/N=C1\CCc2ccccc21 | 0 | 4 | 6.0* | 1 | 1
COCCNC(=O)/C(C#N)=C/c1ccc(C(=O)O)cc1 | -1 | -1 | -1 | 5.0* | 0
COc1ccc(Nc2cc(C)c3ccccc3n2)cc1 | -1 | 11* | -1 | 1 | 1
Fc1ccccc1-c1nc2ncccc2o1 | -2 | 6 | 2 | 0 | 1
O=C(CCc1ccccc1)Nc1ccc2ccccc2n1 | -1 | 12* | 5 | 2 | 3
O=C(OCC#CCSc1nnc(-c2cccc3ccccc23)o1)c1ccsc1 | -1 | 11* | 1 | nt | nt
Cc1ccc(C(=O)OCC(=O)c2c[nH]c3ccccc23)cc1 | 1.9* | 6 | 6.5* | 4 | 2
O=C(N/N=C/c1cccnc1)c1cc(-c2ccccc2)nc2ccccc12 | -1 | 0 | -1 | -1 | -1
COC(=O)c1ccc(N/C=C\C(=O)c2ccc3c(c2)OCO3)cc1 | -1 | -2 | 0 | 1 | 1
CC(=O)Nc1cc(-c2cccc(F)c2)cn2c(-c3ccc(F)c(Cl)c3)cnc12 | -1 | -2 | 0 | nt | 4.5*
CCOC(=O)C1=C(C)Nc2nc(C)nn2C1c1ccc(OC)c(OC)c1 (centres undefined) | -1 | 2 | 1 | 4.6* | 0
CC(C)N(CCn1cnc2c([nH]c3ccccc32)c1=O)C(C)C | 0 | 3 | 6.1* | 0 | 1
O=C(OC12CCCN(C1)/C(=C/c1cccc(Cl)c1)C2)c1ccco1 (centres undefined) | -1 | -1 | -1 | nt | 2
Cc1cc(NC(=O)c2cccs2)ncc1NC(=O)C(C)(C)C | 1.1* | 10 | 3 | 2 | 3
O=C(Nc1nnc(SCc2ccccn2)s1)C1CC(=O)N(c2ccccc2)C1 (centres undefined) | -1 | 2 | -2 | 6.5* | -1
CC(=O)c1ccc(NC(=O)CSc2nc(N3CCOCC3)nc(N3CCOCC3)n2)cc1 | 0 | 4 | 4 | 1 | 4.1*
C=CCOC(=O)C1=C(C)OC(N)=C(C#N)C1c1ccco1 (centres undefined) | -1 | -1 | -1 | 8.4* | 0
O=C(/C=C/c1ccc(OC2CSC2)cc1)c1ccc(Cl)cc1 | -1 | 2 | 5.6* | 2 | 0
CC(C)[C@H](NC(=O)OC(C)(C)C)C(=O)N1CCC(Oc2cccnc2)CC1 | -1 | 8 | 0 | nt | 1
CN1CCN(CCCNc2nc3ccccc3c3nc(-c4ccccc4)nn23)CC1 | -1 | 1 | -2 | 0 | 1
Cc1nn(-c2ccccc2)c2sc(C(=O)NCCc3ccc(Cl)cc3)cc12 | -2 | 2 | 0 | nt | -2
O=C(Nc1ccc(-c2cn3ccsc3n2)cc1)C1CC1 | 0 | 10 | 2 | 0 | 3
COc1ccc(S(=O)(=O)Cc2ccc(C(=O)NC3CC3)o2)cc1 | -2 | 0 | -1 | 13* | 0
CCc1cc2c(nc1CC)CCCN2S(=O)(=O)c1ccc(C)cc1 | -2 | -4 | -1 | nt | -2

Screening results from PubChem.
